SMILES strings stand for the structures. Where “and” joins values, the source holds several entries; their conditions need not be identical. Equal values may be shown once. Values without a mark were called inactive. Records with an inconclusive call do not appear. Calls of active or inactive are those of the source. Unless noted, calls follow the shape of the dose curve; as a rule, active = well fitted curve in the direction sought with a large enough effect; inconclusive = small, poorly fitted or top-dose-only effect, or another doubt; inactive = no such curve, though single readings can be large; an effect the other way counts as inactive or inconclusive.

We go through nine compounds from PubChem BioAssay (NCATS).

Assay [1] in a line: Cell Viability - HUV-EC-C (AID 542). Also: nearly all actives have a fitted effect of over 35% in size. Also: potency is read from the fitted curve at half-maximal effect. As to activity change, negative = cytotoxicity: % is scaled to controls: 0 for no effect and ±100 for the full control effect. In a few lines:
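HUV-EC-C normal human vascular endothelial cells, 1000 cells/well, pre-incubated 5 hr at 37 °C, then exposed to compounds for 40 hr at 37 °C in complete medium. Viability measured as intracellular ATP by CellTiter-Glo luminescence; AC50 from Hill fits.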

Assay [2] can be described thus: Cellular Toxicity (caspase-3) H-4-II-E (AID 663). Also: potency is read from the fitted curve at half-maximal effect.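 As to caspase-3 activation: cells exposed to compound for 16 hr before readout.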 Conditions: H-4-II-E rat hepatoma; Potency: caspase-3 activation; caspase-3 activation: at 92.2 µM (top of the series), scaled: DMSO 0%, 100 µM tamoxifen 100%. In a few lines: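 Apoptosis induction is scored as increased luminescence from caspase 3/7 substrate cleavage in rat hepatoma H-4-II-E cells exposed to compound for 16 hr. Activity is scaled between DMSO and 100 uM tamoxifen.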

Assay [3] can be described thus: MultiTox-Fluor Cytotoxicity Assay - LYMP1-001 - Live Cells (AID 947). Also: potency is read from the fitted curve at half-maximal effect.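 As to activity change, negative = cytotoxicity: 0% = DMSO only and full inhibition = tetraoctylammonium bromide control.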
Assay [4] can be described thus: Cell Viability - LYMP1-002 - Assay at 16 hr (AID 948). Also: potency is read from the fitted curve at half-maximal effect.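 As to activity change, negative = cytotoxicity: 0% = DMSO alone and full effect = 92 µM tetraoctylammonium bromide.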 In a few lines:
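Seed 2500 LYMP1-002 cells per well in complete medium and hold 5 hr at 37 C. Add compound across a concentration series and incubate 16 hr at 37 C. Add CellTiter-Glo, wait 30 min at room temperature, read luminescence.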

Assay [5] can be described thus: MultiTox-Fluor Cytotoxicity Assay - LYMP1-002 - Dead Cells (AID 960). Also: nearly all actives have a fitted effect of over 60% in size. Also: potency is read from the fitted curve at half-maximal effect. In a few lines:
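Human lymphoblastoid cells (LYMP1-002), 2500/well in complete medium, were exposed to compounds for 16 hr at 37 C. Dead-cell protease activity was read as bis-AAF-R110 fluorescence (Ex/Em 485/520), normalized to DMSO and 15 uM tetraoctylammonium bromide; AC50 from Hill fits.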

The nature of assay [6]: Cell Viability - LYMP2-026 (AID 989). Also: nearly all actives have a fitted effect of over 50% in size. Also: potency is read from the fitted curve at half-maximal effect. In a few lines:
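Human lymphoblastoid cells (2500/well) in complete medium were preincubated 5 hr at 37 C, then exposed to compounds for 24 hr at 37 C. Cellular ATP was read by CellTiter-Glo luminescence; AC50 from Hill-equation fits of concentration-response data.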

Assay [7] concerns the target Voltage-gated inwardly rectifying potassium channel KCNH2 (Homo sapiens) (UniProt Q12809). Briefly: qHTS Assay for Small Molecule Inhibitors of the Human hERG Channel Activity (AID 588834).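 Also: lower thallium flux fluorescence means stronger hERG block; nearly all actives have a fitted effect of over 50% in size.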 Also: potency is read from the fitted curve at half-maximal effect. In a few lines: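 hERG-BacMam U2OS, 2000 cells/well; 0.7X FluxOR loading 1 hr RT dark; cpd ~10 min 37 °C; stim buffer; FDSS fluorescence 2 min @ 1 s; AC50 Hill fit.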
Assay [8] can be described thus: qHTS assay for small molecule disruptors of the mitochondrial membrane potential - 1 hr assay (AID 651754; calls by dose curve; also: nearly all actives have a fitted effect of over 35% in size; also: potency is read from the fitted curve at half-maximal effect). In a few lines: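 HepG2 cells, attached overnight at 37C, were exposed to compound or DMSO vehicle for 1 hr at 37C, 5% CO2, then stained with Mito-MPS dye for 30 min. Red aggregate versus green monomer fluorescence reports membrane potential.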
A general note: In qHTS, concentration-response curves come from the screen itself.

For assay [9], the target named is Tumor necrosis factor (Homo sapiens) (UniProt P01375). Briefly: qHTS assay to identify small molecules that stimulate Tumor Necrosis Factor-alpha (TNF-alpha) secretion (AID 651757; active = well fitted curve in the direction sought with a large enough effect in the signal ratio; the % refers to the signal ratio; also: 0% is about no effect). In a few lines: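 THP-1 cells were exposed to compounds for 17 hrs at 37 C, after which secreted TNF-alpha was measured by homogeneous HTRF (TR-FRET) using cryptate- and XL665-labeled anti-TNF-alpha antibodies, read after 3 hr at room temperature.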

Assay [10] deals with Nuclear receptor ROR-gamma (Homo sapiens) (UniProt P51449). Briefly: qHTS assay for small molecule antagonists of the retinoid-related orphan receptor gamma (ROR-gamma) signaling pathway (AID 651802). Also: nearly all actives have a fitted effect of over 60% in size. Also: potency is read from the fitted curve at half-maximal effect. In a few lines:
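CHO cells carrying TET-inducible ROR-gamma and an ROR response element–luciferase reporter were exposed to compound, then induced with doxycycline. After 16hr at 37C, luminescence was read; lower signal indicates antagonism.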

A short description of assay [11]: qHTS assay for small molecule agonists of the antioxidant response element (ARE) signaling pathway measured by Nrf2-dependant transcriptional activity (AID 720636; active = well fitted curve in the direction sought with a large enough effect in the repeat runs; an effect the other way counts as inactive or inconclusive; also: potency is read from the fitted curve at half-maximal effect;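 as to activation: HepG2 cells with an ARE-driven luciferase reporter; % of control where 0% means no effect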). In a few lines:
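In HepG2 cells engineered with an Nrf2-responsive luciferase gene, ARE induction was quantified as luminescence after 16 hr compound treatment at 37 C.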

Assay [12] is described as follows: qHTS assay for small molecule antagonists of the retinoid-related orphan receptor gamma (ROR-gamma) signaling pathway - cell viability counter screen (AID 720652; active = well fitted curve in the direction sought with a large enough effect in the repeat runs; an effect the other way counts as inactive or inconclusive;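 also: compound exposure lasted 16 hr before ATP read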; also: potency is read from the fitted curve at half-maximal effect; as to activity change, negative = cytotoxicity: % is scaled to controls: 0 for no effect and ±100 for the full control effect). In a few lines: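 Counter screen in CHO cells carrying TET-inducible ROR-gamma and an ROR response element-luciferase reporter; cells plated 5 hr, compound pinned, doxycycline added, then 16 hr at 37 C. Viability read as intracellular ATP by CellTiter-Glo luminescence.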

Assay [13] is described as follows: Cell Viability - NIH 3T3 (AID 541). Also: nearly all actives have a fitted effect of over 25% in size. Also: potency is read from the fitted curve at half-maximal effect.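 As to activity change, negative = cytotoxicity: plate controls were DMSO alone for no effect and tamoxifen positive control for full effect.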 Conditions: NIH 3T3 cell viability, qHTS; activity change, negative = cytotoxicity: at 92.2 µM (top of the series). In a few lines: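 NIH 3T3 mouse embryo fibroblasts (1000 cells/well) were plated in complete medium and treated with compound for 40 hr at 37 °C. Viability was read as intracellular ATP by CellTiter-Glo luminescence; AC50 values came from Hill-equation fits of concentration-response data.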

The target in assay [14] is Thyroid hormone receptor beta (Homo sapiens) (UniProt P10828). Briefly: qHTS assay for small molecule agonists of thyroid hormone receptor beta signaling (AID 588545; calls by dose curve;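 also: 0% = DMSO only and 100% = 10 nM T3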). In a few lines: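 Efficacy and EC50 values derive from Hill fits of qHTS titration data, normalized to 10 nM T3 and DMSO-only wells. HEK 293 reporter cells were stimulated for 18 hrs at 37 C, with beta-lactamase activity measured by CCF4 fluorescence.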

Assay [15] addresses Nuclear receptor subfamily 1 group I member 2 (Rattus norvegicus) (UniProt Q9R1A7). Briefly: qHTS assay for small molecule activators of the rat pregnane X receptor (rPXR) signaling pathway (AID 651751; call rule not given here; also: 0% is about no effect). Conditions: rPXR reporter cells, luciferase (One-Glo), 24 h.
The nature of assay [16]: qHTS assay for small molecule activators of the human pregnane X receptor (PXR) signaling pathway (AID 720659; call rule not given here; also: 0% is about no effect).
A short description of assay [17]: Cellular Toxicity (caspase-3) MRC-5 (AID 659).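 Also: 0% = DMSO basal and 100% = 10 µM staurosporine.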 In a few lines:
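Concentration-dependent caspase 3/7 activation is measured in human normal lung fibroblasts (MRC-5) following 16-hour treatment. AC50 values come from standard Hill-equation modeling of luminescence normalized to DMSO and 10 uM staurosporine.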

Assay [18] in a line: Cell Viability - LYMP2-005 (AID 967). Also: potency is read from the fitted curve at half-maximal effect. In a few lines:
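Acute cytotoxicity is scored as a concentration-dependent drop in intracellular ATP in human lymphoblastoid LYMP2-005 cells after 24 h compound treatment. ATP is quantified by luciferase luminescence, and AC50 is derived by Hill-equation modelling.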

Assay [19] can be described thus: Cellular Toxicity (caspase-3) Jurkat (AID 655).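 Also: cells exposed to compound for 16 h at 37 °C before reading.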 Conditions: Jurkat caspase-3 activation, luminescence; caspase-3 activation: at 92.2 µM (top of the series), DMSO = 0%, tamoxifen = 100%. In a few lines:
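5000 Jurkat cells/well; compound 16 hr, 37 °C; Caspase-Glo 3/7 added, 20 min RT; luminescence read. Norm: DMSO = 0%, tamoxifen 100 uM = 100%. AC50, Hill model.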

Assay [20] is described as follows: Cellular Toxicity (caspase-3) SHSY5Y (AID 657). In a few lines: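 qHTS, SH-SY5Y, 1500 cells/well, 5 h pre-incubation 37 °C; compound 16 h 37 °C; Caspase-Glo 3/7 1 h RT; luminescence. Norm.: DMSO = 0, 10 uM staurosporine = 100%. Hill fit → AC50.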

Thyroid hormone receptor beta (Homo sapiens), sequence (P10828 whole entry, looked up): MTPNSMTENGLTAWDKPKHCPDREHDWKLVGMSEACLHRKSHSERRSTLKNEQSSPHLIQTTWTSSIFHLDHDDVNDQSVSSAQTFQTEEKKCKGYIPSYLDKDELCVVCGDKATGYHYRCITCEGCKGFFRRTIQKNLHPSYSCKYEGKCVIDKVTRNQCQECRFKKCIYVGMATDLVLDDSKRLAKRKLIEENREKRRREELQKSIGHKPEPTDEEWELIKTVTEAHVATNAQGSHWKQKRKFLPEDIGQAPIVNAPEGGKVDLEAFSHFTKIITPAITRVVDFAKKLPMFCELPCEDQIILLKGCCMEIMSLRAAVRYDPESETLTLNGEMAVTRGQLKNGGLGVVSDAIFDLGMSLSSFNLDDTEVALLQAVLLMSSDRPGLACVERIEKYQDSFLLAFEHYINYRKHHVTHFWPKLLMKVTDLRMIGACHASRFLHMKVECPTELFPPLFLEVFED
Voltage-gated inwardly rectifying potassium channel KCNH2 (Homo sapiens), sequence (Q12809 whole entry, looked up): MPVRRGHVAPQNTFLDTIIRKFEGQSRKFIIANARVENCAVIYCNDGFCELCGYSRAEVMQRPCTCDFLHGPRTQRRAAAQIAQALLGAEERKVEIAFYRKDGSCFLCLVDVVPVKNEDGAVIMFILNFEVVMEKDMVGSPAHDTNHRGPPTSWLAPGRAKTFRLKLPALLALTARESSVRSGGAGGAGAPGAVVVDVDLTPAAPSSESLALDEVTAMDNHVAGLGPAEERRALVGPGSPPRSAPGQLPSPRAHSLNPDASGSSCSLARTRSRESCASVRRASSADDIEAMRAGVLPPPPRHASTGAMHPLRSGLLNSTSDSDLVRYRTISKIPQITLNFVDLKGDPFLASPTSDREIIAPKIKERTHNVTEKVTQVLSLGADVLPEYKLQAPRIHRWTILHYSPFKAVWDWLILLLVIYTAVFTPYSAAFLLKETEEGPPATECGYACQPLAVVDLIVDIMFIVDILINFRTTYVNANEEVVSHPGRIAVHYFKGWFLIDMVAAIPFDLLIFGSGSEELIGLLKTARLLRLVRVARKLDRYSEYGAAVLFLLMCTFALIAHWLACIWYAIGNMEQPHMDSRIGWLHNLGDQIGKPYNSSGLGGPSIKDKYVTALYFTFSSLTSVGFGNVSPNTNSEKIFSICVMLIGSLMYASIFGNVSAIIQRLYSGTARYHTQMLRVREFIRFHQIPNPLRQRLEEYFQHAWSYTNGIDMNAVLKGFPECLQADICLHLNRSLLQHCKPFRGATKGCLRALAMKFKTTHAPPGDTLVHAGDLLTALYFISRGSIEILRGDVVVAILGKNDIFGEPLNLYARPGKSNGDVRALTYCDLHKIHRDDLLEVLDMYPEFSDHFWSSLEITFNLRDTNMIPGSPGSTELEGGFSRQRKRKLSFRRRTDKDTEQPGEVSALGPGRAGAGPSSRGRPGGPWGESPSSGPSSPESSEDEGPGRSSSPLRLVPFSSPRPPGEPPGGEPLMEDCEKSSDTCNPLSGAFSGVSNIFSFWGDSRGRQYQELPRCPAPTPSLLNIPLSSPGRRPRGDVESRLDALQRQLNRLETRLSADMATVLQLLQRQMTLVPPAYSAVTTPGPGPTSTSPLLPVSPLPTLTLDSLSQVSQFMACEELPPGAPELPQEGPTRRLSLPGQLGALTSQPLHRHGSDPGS
Nuclear receptor subfamily 1 group I member 2 (Rattus norvegicus), sequence (Q9R1A7 whole entry, looked up): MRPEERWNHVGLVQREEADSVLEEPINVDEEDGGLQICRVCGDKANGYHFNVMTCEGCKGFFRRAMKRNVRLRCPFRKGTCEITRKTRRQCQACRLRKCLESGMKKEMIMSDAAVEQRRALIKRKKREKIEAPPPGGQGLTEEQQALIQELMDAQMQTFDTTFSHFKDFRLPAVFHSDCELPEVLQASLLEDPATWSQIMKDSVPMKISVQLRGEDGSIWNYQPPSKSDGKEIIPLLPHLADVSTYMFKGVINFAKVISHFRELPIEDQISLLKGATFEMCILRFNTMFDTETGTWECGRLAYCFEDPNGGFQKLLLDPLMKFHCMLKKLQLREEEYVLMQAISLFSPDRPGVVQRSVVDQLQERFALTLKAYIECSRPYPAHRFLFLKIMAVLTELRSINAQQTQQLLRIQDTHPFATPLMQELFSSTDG
Tumor necrosis factor (Homo sapiens), sequence (P01375 whole entry, looked up): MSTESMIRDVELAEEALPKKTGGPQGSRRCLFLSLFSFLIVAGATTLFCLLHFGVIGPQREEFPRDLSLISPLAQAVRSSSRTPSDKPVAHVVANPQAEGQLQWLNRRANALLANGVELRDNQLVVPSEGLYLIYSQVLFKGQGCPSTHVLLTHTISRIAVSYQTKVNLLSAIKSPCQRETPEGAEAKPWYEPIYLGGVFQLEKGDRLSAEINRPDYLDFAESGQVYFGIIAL
Nuclear receptor ROR-gamma (Homo sapiens), sequence (P51449 whole entry, looked up): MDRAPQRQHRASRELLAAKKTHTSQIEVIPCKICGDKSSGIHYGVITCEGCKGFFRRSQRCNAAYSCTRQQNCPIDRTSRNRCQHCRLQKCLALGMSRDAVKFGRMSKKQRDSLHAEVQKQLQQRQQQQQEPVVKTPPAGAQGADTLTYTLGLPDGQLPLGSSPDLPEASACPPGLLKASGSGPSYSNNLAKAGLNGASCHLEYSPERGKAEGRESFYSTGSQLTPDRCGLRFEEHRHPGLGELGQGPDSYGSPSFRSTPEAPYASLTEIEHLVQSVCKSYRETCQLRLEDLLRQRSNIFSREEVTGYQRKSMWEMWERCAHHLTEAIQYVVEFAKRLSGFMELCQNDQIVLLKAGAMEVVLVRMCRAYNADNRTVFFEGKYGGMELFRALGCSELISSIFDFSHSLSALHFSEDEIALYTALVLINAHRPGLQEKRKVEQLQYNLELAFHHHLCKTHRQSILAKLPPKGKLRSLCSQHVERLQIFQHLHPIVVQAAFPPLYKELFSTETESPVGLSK

Regarding `Cc1cc(O)c(C(C)(C)C)cc1Sc1cc(C(C)(C)C)c(O)cc1C`, the Potency in assay [1] is 39.8 µM (active); in assay [2], 31.6 µM (active); in [3] it was 31.6 µM (active); in assay [4] it was 50.1 µM (active); in assay [5], 31.6 µM (active); in assay [6], 25.1 µM (active). Also, the Potency in assay [7] is 39.8 µM (active); in assay [8], 10.6 µM (active); in assay [10] it was 4.22 µM (active); in assay [12], 18.8 µM (active). Moreover, the compound was called inactive in [9]. Besides, the Potency result in assay [11] was “inactive”.

Consider `c1cc(OCC2CO2)cc(OCC2CO2)c1` (configuration not stated), for which, in assay [13], the activity change, negative = cytotoxicity was -149% (active). The result in assay [14], in assay [9] and in [16] was inactive. The Potency entry in [7] was “inactive”. Further, the max response in assay [15] is -8.72% and -4.5%.

For `C=CC(=O)OCCOCCOC(=O)C=C`, the Potency was 3.16 µM (active) in assay [13]; 31.6 µM (active) in assay [3]; 25.1 µM (active) in [5]; 10 µM (active) in [18]; 20 µM (active) in assay [6]; 66.8 µM (active) in assay [11]. Moreover, the result in assay [17], in assay [14], in assay [9] and in assay [16] was inactive. In addition, the Potency result in assay [7], in assay [8] and in assay [12] was “inactive” each time. Moreover, the max response in assay [15] is 9.16%.

Take `O=[N+]([O-])c1cc([N+](=O)[O-])c2ccc(S(=O)(=O)O)cc2c1O`: the Potency result in [13], in assay [1], in assay [19], in [20], in [4] and in [5] was “inactive” throughout. For the same compound, the Potency entry in [18], in assay [6], in assay [8] and in [12] was “inactive” each time. Also, the compound was classed as inactive in assay [17]. Also, the caspase-3 activation in assay [2] is 0.036%.

With `c1ccc2c(c1)-c1cccc3c1c-2cc1ccccc13`, the Potency result in [1], in assay [19], in assay [20], in assay [3], in assay [4] and in [5] was “inactive” each time. Further, the Potency result in [18], in [6], in [7] and in assay [8] was “inactive” in each case. In addition, the outcome in assay [17] was inactive. In addition, the caspase-3 activation in assay [2] was 11.1%.

Turning to `Oc1ccc2cc(SSc3ccc4cc(O)ccc4c3)ccc2c1`, the Potency result in assay [19], in assay [20] and in [5] was “inactive” throughout. Moreover, the outcome in [17], in assay [14] and in assay [9] was inactive. The caspase-3 activation in assay [2] was 4.17%. Besides, the Potency was 50.1 µM (active) in assay [4], 44.7 µM (active) in assay [7] and 66.8 µM (active) in [8]. The max response in assay [15] was -6.62%.

As for `CN(C)c1ccc(C2(c3ccc(N(C)C)cc3)OC(=O)c3cc(N(C)C)ccc32)cc1`, the Potency result in assay [1], in assay [19], in [20], in assay [3], in [4] and in [6] was “inactive” each time. In addition, the Potency entry in [10], in [11] and in [12] was “inactive” each time. The compound was called inactive in assay [17] and in assay [16]. Besides, the caspase-3 activation in assay [2] is 0.305%. Moreover, in [15], the max response was -2.55%.

`CNc1ccc(O)cc1`: the Potency was 25.1 µM (active) in assay [13]; 31.6 µM (active) in assay [3]; 5.01 µM (active) in [18]; 7.94 µM (active) in assay [6]; 37.6 µM (active) in assay [11]. The Potency entry in [20] and in assay [7] was “inactive” each time. Further, the outcome in [17], in assay [14] and in assay [16] was inactive. Further, in assay [2], the caspase-3 activation is -5.23%. For the same compound, the max response in assay [15] was -0.134%.

As for `c1ccc2c(c1)ccc1cc3c(ccc4ccccc43)cc12`, the Potency entry in [13], in assay [1], in assay [19], in [20], in assay [3] and in assay [4] was “inactive” each time. Further, the Potency result in [5], in assay [18], in [6], in assay [7], in [8] and in assay [12] was “inactive” each time. Also, the compound was classed as inactive in [17] and in assay [16]. The caspase-3 activation in [2] is -1.53%.
